Screening results: PubChem, several laboratories
Most compounds without a hit are left out; they make up all but 0.5% or so of the library.
Tat export inh – blocks Tat-dependent protein export in E. coli. AID 488895. E. coli MC4100 TorA-mCherry Tat export, fluorescence. inhibition, % at 10 µM. 340,000 tested, 0.036% active;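 active = mean replicate inhibition at least 50% and at least half of replicates individually reaching 50%; inconclusive = only one of the two criteria met; inactive = neither criterion met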;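 also: exported cargo escapes ClpAP degradation while cytoplasmic cargo is degraded and loses fluorescence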
AddAB inh – less growth of phage-infected E. coli with AddAB; E. coli expressing H. pylori AddAB, absorbance growth; AID 435030; inhibition, % at 11.9 µM; 330,000 tested, 0.29% active; in the data active = inhibition above about 12%
E coli growth-1 – reduces bacterial viability in AddAB counter-screen; 330,000 tested, 0.27% active; inhibition, % at 11.9 µM; E. coli V3065 growth, OD600 absorbance, 18 h;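 active = inhibition above the campaign's mean inhibition across all tested compounds plus 3 SD, cut at about 9.9% in these data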;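 also: uninfected addAB+ strain grown without phage in ampicillin broth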
E coli growth-2 – E. coli growth inhibition | Escherichia coli growth, OD600, 23 h; stronger effect = lower value | 330,000 tested, 0.21% active | OD600 absorbance (concentration not given with the values);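 active = OD600 absorbance below the run mean of sample wells minus 3.6 SD, in any replicate, cut at about 0.56 in these data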
phage Ecoli inh – E. coli growth loss with phage present; inhibition, % at 11.9 µM; 360,000 tested, 0.26% active; growth absorbance; in the data active = inhibition above about 11%
RecBCD conf – growth loss of phage-infected V66 E. coli, RecBCD confirmation screen | 890 tested, 45% active | AID 651982 | inhibition, % at 11.9 µM | shares compounds with phage Ecoli inh | E. coli V66 + T4 2- phage, growth OD;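 active = mean inhibition over triplicates exceeding the hit threshold derived in the original primary screen, cut at about 11% in these data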
Ecoli viability – bacterial viability inhibition counter-screen for RecBCD | inhibition, % at 11.9 µM | E. coli viability, absorbance (OD) growth | shares compounds with phage Ecoli inh | 890 tested, 29% active; in the data active = inhibition above about 20%;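 also: E. coli strain V66 grown with compound alone and no phage infection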
AddAB counter – growth loss of phage-infected AddAB E. coli, RecBCD counter-screen; shares compounds with phage Ecoli inh; E. coli expressing H. pylori AddAB + T4 phage, OD growth; gene 2 mutant T4, recBCD-deleted host; inhibition, % at 11.9 µM; 890 tested, 45% active;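 active = mean inhibition above the solvent-only control wells' mean plus 3 SD, cut at about 22% in these data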;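 also: higher means less bacterial growth from phage killing when AddAB is blocked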
Each line names hits and unclear results; the compound was inactive in the other large screens (follow-up assays come after a bar, where shown); ! = not confirmed by another sample.

CN(C)C(=O)C[n+]1ccc(/C=N/O)cc1	none (no result: E coli growth-2)
COc1ccc(S(=O)(=O)Cc2ccc(C(=O)NCCc3cc(OC)ccc3OC)o2)cc1	none
C=CCN=c1scc(-c2ccco2)n1/N=C/c1ccc(O)c(O)c1O	phage Ecoli inh 10.9 (no result: E coli growth-2) | RecBCD conf inactive | Ecoli viability inactive | AddAB counter inactive
O=[N+]([O-])c1cc(Cl)c(O)c2ncccc12	E coli growth-2 0.068, phage Ecoli inh 44 (no result: AddAB inh, E coli growth-1) | RecBCD conf 53 | Ecoli viability 55 | AddAB counter 46
COc1ccc(CCNC(=O)Cn2cc(C(F)(F)F)cc(Cl)c2=O)cc1OC	none
O=C1c2cccnc2-c2ncccc21	none
CCCS(=O)(=O)Nc1ccc(N2CCCCC2)c(S(=O)(=O)Nc2ccccc2OC)c1	none (no result: AddAB inh, E coli growth-1)
CCC(=O)Nc1ccc2nc(C)n(CC(=O)Nc3ccccc3)c(=O)c2c1	none
CCOC(=O)N1CCN(C(=O)c2ccc(OCC)c(OCC)c2)CC1	none
Oc1c(Br)cc(Br)cc1CNc1cccc2cccnc12	none
Nc1nc(N)c2cc(Sc3ccc(Cl)cc3)ccc2n1	phage Ecoli inh 101.0 (no result: Tat export inh, AddAB inh, E coli growth-1, E coli growth-2) | RecBCD conf 102.1 | Ecoli viability 104.1 | AddAB counter 102.7
Cn1cc([N+](=O)[O-])c(C(=O)N/N=C/c2ccc([N+](=O)[O-])cc2)n1	phage Ecoli inh 11 (no result: E coli growth-2) | RecBCD conf inactive | Ecoli viability inactive | AddAB counter inactive
COc1cc2c(cc1OC)CN(C(=S)Nc1ccccc1)CC2	none
Nc1nnc(SCC(=O)OCC(=O)NC23CC4CC(CC(C4)C2)C3)s1	none
O=C(CSc1nnc(-c2ccccc2)n1Cc1ccccc1)NNC(=O)c1ccccc1O	phage Ecoli inh 12 | RecBCD conf inactive | Ecoli viability inactive | AddAB counter inactive
Cc1ccc(NC(=O)Nc2ccccc2)cc1[N+](=O)[O-]	none
CC(=NNC(=S)Nc1ccccc1Cl)c1ccccn1	phage Ecoli inh 14.3 (no result: AddAB inh, E coli growth-1, E coli growth-2) | RecBCD conf inactive | Ecoli viability inactive | AddAB counter inactive
CCN(CCCNC(=O)CCn1c(=O)[nH]c2ccccc2c1=O)c1ccccc1	none
COc1cc(-c2nnc(COC(=O)c3ccc([N+](=O)[O-])o3)o2)cc(OC)c1OC	phage Ecoli inh 12 (no result: Tat export inh, AddAB inh, E coli growth-1, E coli growth-2) | RecBCD conf inactive | Ecoli viability inactive | AddAB counter inactive
O=C(Cc1ccccc1)Nc1nnc(-c2ccco2)s1	none
Cc1ccc(NP(=O)(Nc2ccc(C)cc2)Nc2ccc(C)cc2)cc1	none
CCOc1ccc2c(c1)S/C(=C\c1cccs1)C(=O)N2	phage Ecoli inh 54 | RecBCD conf inactive | Ecoli viability inactive | AddAB counter inactive
O=C(CNC(=O)c1ccc(OC(F)F)cc1)NCC1(N2CCOCC2)CCCCC1	none
Oc1ccc(/C=N/NC(=S)Nc2cccnc2)c(O)c1O	phage Ecoli inh 14.7 (no result: AddAB inh, E coli growth-1, E coli growth-2) | RecBCD conf 11.3 | Ecoli viability inactive | AddAB counter 32.5
Oc1c(C(Nc2cccc(C(F)(F)F)c2)c2cccnc2)ccc2cccnc12 (configuration not stated)	phage Ecoli inh 12 | RecBCD conf inactive | Ecoli viability inactive | AddAB counter inactive
Cc1cc(N/N=C/c2ccc(N(C)C)cc2)c2ccccc2n1	phage Ecoli inh 12 (no result: E coli growth-2) | RecBCD conf inactive | Ecoli viability inactive | AddAB counter inactive
O=[N+]([O-])c1cc([N+](=O)[O-])c2cccnc2c1Oc1ccccc1O	none
Cc1ccccc1C(=O)NCC(C)NC(=O)c1ccccc1C (configuration not stated)	phage Ecoli inh 99.8 | RecBCD conf inactive | Ecoli viability inactive | AddAB counter inactive
COc1ccc(Cc2c(N)nc(C)nc2N)cc1	none
CN(C(=O)C1CCC1C(=O)O)c1nc(-c2ccc(Cl)s2)cs1 (configuration not stated)	phage Ecoli inh 99 | RecBCD conf inactive | Ecoli viability inactive | AddAB counter inactive
Oc1ccccc1C=NNC(=S)NN=Cc1ccccc1O	phage Ecoli inh 12.7 (no result: AddAB inh, E coli growth-1) | RecBCD conf 12.9 | Ecoli viability inactive | AddAB counter 37.6
CCCCCCn1cc(C(=O)O)c(=O)c2cc(F)c(N3CCN(C)CC3)cc21	none (no result: phage Ecoli inh)
COc1ccc(Nc2cc(C)c3c(O)cccc3n2)cc1	none
O=[N+]([O-])c1ccc(-c2nc(Cl)c3c(n2)CCCC3)o1	phage Ecoli inh 97 (no result: Tat export inh, AddAB inh, E coli growth-1, E coli growth-2) | RecBCD conf 76 | Ecoli viability 97 | AddAB counter 100
CCCCC(=O)NC(=S)NNC(=O)c1ccc(Cl)cc1Cl	none (no result: AddAB inh, E coli growth-1)
Cc1cc(C)n(-c2cc(C(C)(C)C)nc3c(-c4ccccc4)cnn23)n1	none
OCCNc1nc(Nc2ccccc2)nc2ccccc12	none
C=CCNC(=S)NNC(=O)c1ccc(OCCC)cc1	none
Cc1ccc2ccc(C(Nc3ccccc3)c3ccc(Cl)cc3)c(O)c2n1 (configuration not stated)	phage Ecoli inh 12 (no result: Tat export inh, AddAB inh, E coli growth-1, E coli growth-2) | RecBCD conf inactive | Ecoli viability inactive | AddAB counter inactive
CCn1c(C)cc(C(=O)COC(=O)CNC(=O)c2ccco2)c1C	phage Ecoli inh 11 (no result: Tat export inh, AddAB inh, E coli growth-1, E coli growth-2) | RecBCD conf inactive | Ecoli viability inactive | AddAB counter inactive
O=C1c2ccccc2C2=Nc3ccccc3SC(c3cccc(F)c3)C12 (configuration not stated)	E coli growth-1 12.3, phage Ecoli inh 15.6 | RecBCD conf 12.5 | Ecoli viability inactive | AddAB counter 26.2
COc1ccccc1/C=C(/C(=O)NCCCn1ccnc1)c1ccccc1	none
NCCc1cnc[nH]1	phage Ecoli inh 13! | RecBCD conf inactive | Ecoli viability inactive | AddAB counter inactive
O=[N+]([O-])c1ccc(O)c2ncccc12	AddAB inh 64, E coli growth-1 67, E coli growth-2 0.066, phage Ecoli inh 62 | RecBCD conf 79 | Ecoli viability 74 | AddAB counter 69
CCN1CSC(=S)N(Cc2ccccc2)C1	none
CC(C)c1ccccc1NC(=S)NCc1nc2ccccc2[nH]1	none
COc1ccccc1S(=O)(=O)Cc1ccc(C(=O)N2CCOCC2)o1	phage Ecoli inh 34.6 | RecBCD conf inactive | Ecoli viability inactive | AddAB counter inactive
CN(C)c1ccc(Sc2ccc3nc(N)nc(N)c3c2)cc1	phage Ecoli inh 99 (no result: Tat export inh, AddAB inh, E coli growth-1, E coli growth-2) | RecBCD conf 64 | Ecoli viability 68 | AddAB counter 82
O=C(CSc1ncccn1)Nc1ccc2c(c1)OCO2	none
O=c1ncccn1C1OC(CO)C(O)C1O (configuration not stated)	phage Ecoli inh 95.7 (no result: Tat export inh, AddAB inh, E coli growth-1, E coli growth-2) | RecBCD conf 92.7 | Ecoli viability 100.8 | AddAB counter 98.0
O=C1Nc2ccccc2/C1=C\C(=O)c1ccccc1	none
CCCCC(=O)NC(c1cccc([N+](=O)[O-])c1)c1ccc2cccnc2c1O (configuration not stated)	phage Ecoli inh 19 (no result: AddAB inh, E coli growth-1) | RecBCD conf 16 | Ecoli viability inactive | AddAB counter 25
